This assay is described as follows: qHTS Assay for Lipid Storage Modulators (AID 1519). On activity change, negative = inhibition: on the % scale 0 is the no-effect control and ±100 the full control effect. The conditions noted are these: Drosophila S3 cells, BODIPY lipid droplet/cell ratio, laser cytometry, cells loaded with oleic acid. The essentials:
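Cells seeded at 5,000 per well were treated with compounds over a concentration series and loaded with oleic acid (400 uM, as added). Lipid droplet fluorescence (488 nm excitation, 500-530 nm channel) was read by laser-scanning cytometry and normalized to 20 uM Triacsin C.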
On the technique in general: Quantitative high-throughput screening tests each substance at several concentrations.

Setting [1] is: measured here: cell count channel max response.
Setting [2] is: measured here: lipid channel max response.

Values joined by “and” are separate entries in the source; they are usually repeats but may differ in a detail not shown here. Equal values may be shown once. Records with an inconclusive call do not appear. Active and inactive are the calls of the source. The call rests on the fitted dose curve.

As for `CCc1cccc(CC)c1NC(=O)CN(CC(=O)O)CC(=O)O`, the activity change, negative = inhibition (at 25.7 µM (top of the series)) was 1.96% (inactive). For the same compound, the max response under setting [1] was -4.83% and the max response under setting [2] was -3.06%.

On to `CN/C(=C\[N+](=O)[O-])NCCSCc1csc(CN(C)C)n1`, for which, for the setting “at 25.7 µM (top of the series)”, the activity change, negative = inhibition is -0.861% (inactive). Also, the max response under setting [1] was -17.1% and the max response under setting [2] was -17.9%.

Turning to `CCCNC(C)(C)COC(=O)c1ccccc1`, the activity change, negative = inhibition (at 25.7 µM (top of the series)) was -1.27% (inactive). The max response was -4.93% under setting [1] and -6.33% under setting [2].

As for `CC(C)(C)C(=O)OCOC(=O)[C@@H]1N2C(=O)[C@@H](NC(=O)[C@H](N)c3ccccc3)[C@H]2SC1(C)C`, the activity change, negative = inhibition (at 25.7 µM (top of the series)) is 2.04% (inactive). Besides, the max response is, setting by setting: under setting [1], -13%; under setting [2], -12.6%.

With `CN1CCCN=C1COC(=O)C(O)(c1ccccc1)C1CCCCC1` (stereo not drawn), the activity change, negative = inhibition (at 57.5 µM (top of the series)) was 5.7% (inactive). For the same compound, the max response under setting [1] is 7.14% and the max response under setting [2] stood at 15.3%.

Regarding `C1CCN2C[C@@H]3C[C@@H](CN4CCCC[C@@H]34)[C@H]2C1`, where the note is “at 57.5 µM (top of the series)”, the activity change, negative = inhibition was 2.67% (inactive). Further, the max response is, setting by setting: under setting [1], 14.6%; under setting [2], 18.3%.

In the case of `NC(=O)c1ccc([N+](=O)[O-])cc1Cl`, the activity change, negative = inhibition (at 57.5 µM (top of the series)) is -1.34% (inactive). Moreover, the max response was -11.1% under setting [1] and -9.4% under setting [2].

Turning to `Cc1cccc(C(=O)O)c1O`, under “at 57.5 µM (top of the series)”, the activity change, negative = inhibition was 6.75% (inactive). For the same compound, the max response under setting [1] amounted to 1.99% and the max response under setting [2] is 8.34%.

`C[C@@H](N)C(=O)O`: the activity change, negative = inhibition (at 57.5 µM (top of the series)) is -5.25% (inactive). Besides, the max response under setting [1] was -10.1% and the max response under setting [2] was -15.3%.

For the compound `CNCc1ccccc1`, the activity change, negative = inhibition (at 57.5 µM (top of the series)) is 4.39% (inactive). For the same compound, the max response is, setting by setting: under setting [1], 16%; under setting [2], 24.6%.

For `COc1ccc(NS(=O)(=O)c2ccc(N)cc2)nn1`, the activity change, negative = inhibition (at 25.7 µM (top of the series)) is 0.554% (inactive). Further, the max response is, setting by setting: under setting [1], 3.32%; under setting [2], 3.23%.

In the case of `O=c1[nH]cnc2nc[nH]c12`, where the note is “at 57.5 µM (top of the series)”, the activity change, negative = inhibition is 6.77% (inactive). Besides, the max response by setting is: under setting [1], 11.9%; under setting [2], 19.1%.

Turning to `CC(=O)SC[C@@H](Cc1ccccc1)C(=O)NCC(=O)OCc1ccccc1`, the activity change, negative = inhibition (at 25.7 µM (top of the series)) is -7.97% (inactive). In addition, the max response under setting [1] was -8.69% and the max response under setting [2] is -18.1%.

Consider `CN[C@@H]1[C@H](O)[C@H](NC)[C@H]2O[C@@]3(O)C(=O)C[C@@H](C)O[C@H]3O[C@@H]2[C@H]1O`, for which the activity change, negative = inhibition (at 57.5 µM (top of the series)) was -5.49% (inactive). For the same compound, the max response reads like this: under setting [1], 7.5%; under setting [2], 3.08%.

`CC(=O)Oc1cccc(O)c1`: the activity change, negative = inhibition (at 57.5 µM (top of the series)) was 7.58% (inactive). In addition, the max response is, setting by setting: under setting [1], 7.77%; under setting [2], 18.4%.

On to `CC1CCc2cc(F)cc3c(=O)c(C(=O)O)cn1c23` (stereo not drawn), for which, where the note is “at 57.5 µM (top of the series)”, the activity change, negative = inhibition was 6.51% (inactive). The max response is, setting by setting: under setting [1], 18.4%; under setting [2], 28.6%.

Regarding `C[N+](C)(C)CC[N+]1(C)Cc2c(Cl)c(Cl)c(Cl)c(Cl)c2C1`, the activity change, negative = inhibition (at 57.5 µM (top of the series)) was 0.877% (inactive). The max response under setting [1] was -22.8% and the max response under setting [2] is -20.9%.

With `O=C(O)c1ccccc1OP(=O)(O)O`, the activity change, negative = inhibition (at 25.7 µM (top of the series)) was 1.48% (inactive). In addition, the max response amounted to 3.1% under setting [1] and 4.99% under setting [2].

Consider `Cc1cc(NC(=O)C2=C(O)c3ccccc3S(=O)(=O)N2C)no1`, for which the activity change, negative = inhibition (at 25.7 µM (top of the series)) was -0.235% (inactive). Also, the max response is, setting by setting: under setting [1], -4.56%; under setting [2], -5.22%.

Regarding `Cc1onc(-c2ccccc2)c1-c1ccc(S(N)(=O)=O)cc1`, the activity change, negative = inhibition (at 57.5 µM (top of the series)) is 13.7% (inactive). The max response reads like this: under setting [1], 11.6%; under setting [2], 23.9%.

Turning to `C/C=C/C(=O)N(CC)c1ccccc1C`, the activity change, negative = inhibition (at 57.5 µM (top of the series)) is 9.1% (inactive). In addition, the max response is, setting by setting: under setting [1], 2.55%; under setting [2], 11.8%.

With `Cc1[nH]c(C)c(Cl)c(=O)c1Cl`, the activity change, negative = inhibition (at 57.5 µM (top of the series)) is 7.41% (inactive). For the same compound, the max response by setting is: under setting [1], 4.05%; under setting [2], 14%.

As to `CC(=O)NCc1c(I)c(NC(C)=O)c(I)c(C(=O)O)c1I`, the activity change, negative = inhibition (at 57.5 µM (top of the series)) is 14.5% (inactive). The max response was 17.6% under setting [1] and 37% under setting [2].

Consider `O=C(CCBr)N1CCN(C(=O)CCBr)CC1`, for which the activity change, negative = inhibition (at 57.5 µM (top of the series)) is 9.22% (inactive). The max response under setting [1] is 16.2% and the max response under setting [2] was determined as 29.1%.

Take `Cc1cc(O)cc(C)c1Cl`: the activity change, negative = inhibition (at 57.5 µM (top of the series)) was 11.1% (inactive). Also, the max response was -12.4% under setting [1] and 1.81% under setting [2].

On to `C=CCSCC1Nc2cc(Cl)c(S(N)(=O)=O)cc2S(=O)(=O)N1` (stereo not drawn), for which, under “at 57.5 µM (top of the series)”, the activity change, negative = inhibition was 8.24% (inactive). The max response is, setting by setting: under setting [1], 6.41%; under setting [2], 6.24%.

For the compound `COc1ccc2cc(CCC(C)=O)ccc2c1`, where the note is “at 25.7 µM (top of the series)”, the activity change, negative = inhibition is 1.09% (inactive). The max response was -11.1% under setting [1] and -11.1% under setting [2].

With `CCCCC1(COC(=O)CCC(=O)O)C(=O)N(c2ccccc2)N(c2ccccc2)C1=O`, the activity change, negative = inhibition by setting is: (at 25.7 µM (top of the series)) -3.4% (inactive); (at 57.5 µM (top of the series)) 5.77% (inactive). In addition, the max response was -9.42% and 23.5% under setting [1]; -12.6% and 36.6% under setting [2].

In the case of `CCOC(=O)[C@H](CCc1ccccc1)N[C@@H](C)C(=O)N1CCC[C@H]1C(=O)O`, the activity change, negative = inhibition (at 25.7 µM (top of the series)) was 0.997% (inactive). The max response is -1.26% under setting [1] and 0.539% under setting [2].

For `NC(=O)NC1NC(=O)NC1=O` (stereo not drawn), under “at 57.5 µM (top of the series)”, the activity change, negative = inhibition was 4.87% (inactive). The max response by setting is: under setting [1], 2.56%; under setting [2], 9.47%.

Turning to `CC(C)=CCC/C(C)=C/CO`, the activity change, negative = inhibition (at 57.5 µM (top of the series)) was 10.2% (inactive). For the same compound, the max response is 14.3% under setting [1] and 29.9% under setting [2].

With `Cc1c(NC(=O)c2cccnc2)c(=O)n(-c2ccccc2)n1C`, the activity change, negative = inhibition is, setting by setting: (at 25.7 µM (top of the series)) -1.84% (inactive); (at 57.5 µM (top of the series)) 5.04% (inactive). Moreover, the max response is 3.68% and 18.2% under setting [1]; 4.21% and 26.8% under setting [2].

As to `Cc1ccsc1/C=C/C1=NCCCN1C`, the activity change, negative = inhibition (at 57.5 µM (top of the series)) is 7.06% (inactive). The max response was found to be 12.1% under setting [1] and 23.6% under setting [2].

For `C[n+]1ccccc1/C=N/O`, the activity change, negative = inhibition (at 57.5 µM (top of the series)) was 6.44% (inactive). Moreover, the max response is, setting by setting: under setting [1], 15.5%; under setting [2], 23.8%.

Take `CC(N)CCCC(C)(C)O` (stereo not drawn): where the note is “at 57.5 µM (top of the series)”, the activity change, negative = inhibition is 4.55% (inactive). Also, the max response reads like this: under setting [1], 25.6%; under setting [2], 35.7%.

In the case of `CCN(CC)CCc1nc(-c2ccccc2)no1`, for the setting “at 25.7 µM (top of the series)”, the activity change, negative = inhibition was -4.73% (inactive). The max response is, setting by setting: under setting [1], -16%; under setting [2], -19.5%.

`NC(N)=NCCN1CCCCCCC1`: the activity change, negative = inhibition is, setting by setting: (at 25.7 µM (top of the series)) -2.42% (inactive); (at 57.5 µM (top of the series)) 6.2% (inactive). Also, the max response was 3.46% and 15.5% under setting [1]; 0.449% and 29.6% under setting [2].

In the case of `Cn1c(=O)c2c(ncn2CCO)n(C)c1=O`, the activity change, negative = inhibition reads like this: (at 25.7 µM (top of the series)) -0.0249% (inactive); (at 57.5 µM (top of the series)) 6.15% (inactive). Also, the max response was 7.29% and 18.9% under setting [1]; 6.36% and 16.1% under setting [2].

(Values after PubChem BioAssay (NCATS).)
